{
  "source": "PubChem BioAssay AID463173",
  "about": "(ICCB-Longwood Screening Facility, Harvard Medical School, 2010)",
  "note": "In all, about 52,000 compounds went through this assay and about 4,300 (8.3%) were called active. Only a selection was taken, and actives are over-represented in it overall. Values without a mark were called inactive. Rule as the data show it: active = survival mostly below about 52% (no sharp cut-off); inactive = mostly above about 56%.",
  "data": [
    {"system": "DeltatarO mutant", "assay": "growth inhibition of S. aureus wild type versus tarO mutant, primary screen, teichoic acid synthesis inhibitors, RN4220, OD600 (AID 463173)", "settings": "OD600, 18 h, hits give low values, screened at 18.75 µg/mL (by protocol)", "values": [
      {"smiles": "CCOC(=O)Cn1nnnc1CN(Cc1cc2c(C)ccc(C)c2[nH]c1=O)C1CCCCC1", "survival": "88%"},
      {"smiles": "COc1cc(Cl)c(NC(=O)CCS(=O)(=O)c2ccc3c(c2)NC(=O)CO3)c(OC)c1", "survival": "90%"},
      {"smiles": "COc1ccc(-c2cccc(NS(=O)(=O)c3cc(C)ccc3OC)c2)nn1", "survival": "122%"},
      {"smiles": "CCOC(=O)c1cc2c(=O)n3ccccc3nc2n(CC2CCCO2)c1=NC(=O)c1cc(C)cc(C)c1", "note": "(stereo not given)", "survival": "44% (active)"},
      {"smiles": "Cc1ccccc1OCCCCn1c(C2CC(=O)N(c3ccccc3Cl)C2)nc2ccccc21", "note": "(stereo not given)", "survival": "76%"},
      {"smiles": "O=C(Nc1ccc2nc(SCCOc3ccccc3)sc2c1)c1ccco1", "survival": "99%"},
      {"smiles": "CCc1cc2c(cc3c(=O)n(CC(=O)N4CCC(C)CC4)nc(CC)n32)s1", "survival": "41% (active)"},
      {"smiles": "CC1CCN(S(=O)(=O)c2ccc3c(ccn3CCC(=O)NCc3ccccc3F)c2)CC1", "survival": "-5% (active)"},
      {"smiles": "COc1ccc(Cl)cc1C(=O)NCc1nc(-c2cccc(C)c2)no1", "survival": "48%"},
      {"smiles": "COc1ccc(OC)c(NC(=O)c2cc3c(n(-c4ccc(Cl)cc4)c2=O)CC(C)(C)CC3=O)c1", "survival": "69%"},
      {"smiles": "CSc1ccc(CCNC(=O)c2ccc3c(c2)nc2n3CCC(C)C2)cc1", "note": "(stereo not given)", "survival": "83%"},
      {"smiles": "COc1cc(OC)c(NC(=O)N2CCCn3nc(C)cc32)cc1Cl", "survival": "47% (active)"},
      {"smiles": "O=C(N1CCCC1)N1c2ccccc2Sc2ccccc21", "survival": "111%"},
      {"smiles": "CCc1nn(CC(=O)NCc2ccco2)c(=O)c2cc3cc(F)ccc3n12", "survival": "104%"},
      {"smiles": "Cc1ccnc(NC(=O)c2c(C)oc3ncn(CC(C)C)c(=O)c23)c1", "survival": "92%"},
      {"smiles": "C=CCSc1nc2sc3c(c2c(=O)n1CC=C)CCCC3", "survival": "98%"},
      {"smiles": "Cc1ccc(CNC(=O)c2cc(-c3ccc(C)c(C)c3)nc3ccccc23)cc1", "survival": "74%"},
      {"smiles": "O=C(NC1CCN(CC(=O)N2CCOCC2)CC1)C1CCCCC1", "survival": "95%"},
      {"smiles": "Cc1noc(-c2ccccc2OCC(=O)Nc2ccccc2[N+](=O)[O-])n1", "survival": "39% (active)"},
      {"smiles": "Cc1ccc(CN2C(=O)SC(Nc3ccccc3)C2=O)cc1", "note": "(stereo not given)", "survival": "40% (active)"},
      {"smiles": "COc1ccc2oc(=O)cc(CN3CCN(c4ccccc4OC)CC3)c2c1", "survival": "77%"},
      {"smiles": "Cc1cc(N2CCN(C)CC2)nc2ccc(NC(=O)Nc3ccc(Cl)cc3)cc12", "survival": "72%"},
      {"smiles": "CCC(C)OC(=O)/C(C#N)=C/c1ccc(-c2ccc(Br)cc2)o1", "note": "(stereo not given)", "survival": "43% (active)"},
      {"smiles": "CC(=O)Nc1ccc(S(=O)(=O)NC2(C(F)(F)F)C(=O)Nc3c2c(=O)[nH]c(=O)n3-c2ccc(C)c(C)c2)cc1", "note": "(stereo not given)", "survival": "81%"},
      {"smiles": "O=C1CC(Sc2ncccc2C(=O)O)C(=O)N1", "note": "(stereo not given)", "survival": "95%"},
      {"smiles": "CCNC(=O)Cc1ccc(NC(=O)N2CCCCc3ccccc32)cc1", "survival": "74%"},
      {"smiles": "COc1ccc(-c2cc3nccc(C4CCN(C(=O)OC(C)(C)C)CC4)n3n2)cc1", "survival": "102%"},
      {"smiles": "O=C(NCCC1=CCCCC1)c1ccc2c(c1)N(Cc1ccccc1)C(=O)c1ccccc1S2=O", "note": "(stereo not given)", "survival": "70%"},
      {"smiles": "CCOCCCNC(=O)c1ccc(NC(=O)N2CCCCc3ccccc32)cc1", "survival": "89%"},
      {"smiles": "Cc1ccc(C(=O)c2oc3ccccc3c2NC(=O)COc2ccccc2C)cc1", "survival": "95%"},
      {"smiles": "COc1ccccc1C(=O)N(Cc1ccco1)Cc1ccccc1F", "survival": "60%"},
      {"smiles": "CCCCn1c(C2CC(=O)N(c3ccc(OCC)cc3)C2)nc2ccccc21", "note": "(stereo not given)", "survival": "63%"},
      {"smiles": "CCOc1ccc(CNC(=O)C2CCCN(c3nn4cc(-c5ccc(OC)cc5)nc4s3)C2)cc1", "note": "(stereo not given)", "survival": "99%"},
      {"smiles": "CCCc1cc(=O)oc2cc(C)c3c(-c4cccc(OC)c4)coc3c12", "survival": "67%"},
      {"smiles": "CCOC(=O)Cn1c(=N)n(Cc2ccc(C(C)(C)C)cc2)c2ccccc21", "survival": "103%"},
      {"smiles": "CCN(CC)c1ccc(-c2nc(-c3ccncc3)no2)cc1[N+](=O)[O-]", "survival": "79%"},
      {"smiles": "O=C(Nc1cccc(-c2nc3ccccc3o2)c1)c1ccc(-c2ccc(Br)cc2)o1", "survival": "39% (active)"},
      {"smiles": "CCOc1ccc(Cn2c(CNS(=O)(=O)c3ccc([N+](=O)[O-])cc3)nc3cccnc32)cc1", "survival": "94%"},
      {"smiles": "O=C(Nc1nnc(S(=O)(=O)N2CCCCCC2)s1)c1ccccc1F", "survival": "47% (active)"},
      {"smiles": "CCOc1ccccc1NC(=O)Nc1ccc2nc(N3CCN(C)CC3)cc(C)c2c1", "survival": "75%"},
      {"smiles": "COC(=O)c1cc(NC(=O)c2nn(C)c3c2CSc2ccccc2-3)cc(C(=O)OC)c1", "survival": "88%"},
      {"smiles": "FC(F)(F)c1cc(-c2ccccc2)nc2cc(-c3ccc(Br)cc3)nn12", "survival": "42% (active)"},
      {"smiles": "COc1cccc(-n2c(-c3ccco3)nc3c(cnn3-c3ccc(Cl)cc3)c2=O)c1", "survival": "113%"},
      {"smiles": "Cc1ccc(NC(=O)CCS(=O)(=O)c2cccc3nonc23)c(C)c1", "survival": "99%"},
      {"smiles": "CCn1nc(C)c(CCN(C)C(=O)Nc2cc(OC)c(OC)c(OC)c2)c1C", "survival": "89%"}
    ]}
  ]
}
